# Laboratory results published in the supplement of paper PMC10849652.
# About 7,900 targets were measured; listed, in parts, are those with a hit and a random draw of the rest. About 0.6% of all pairs of compound and target were hits. A number with no mark means an inactive call.
# Experiments:
# Assay in all cases: log2 fold change, soluble protein after heating vs DMSO (PISA); higher = thermal stabilisation; K562 cells, 10 uM, 30 min; active = over 0.2 and 3.5 SD of the protein, either way, in both replicates (recomputed)
# [1] = compound: NC(=O)Nc1cc(-c2cccc(F)c2)sc1C(=O)N[C@H]1CCCNC1
# Procedure, shortened: (§1)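 Thermal stability values are relative to control samples and come from duplicates. They are expressed as log2 fold changes. For measurement, K562 cells (2×10^6 cells/mL) received 10 μM compound for 30 min, and aliquots were heated for 3 min over 48°C-58°C, pooled, and extracted at 4°C in PBS with 0.5% NP-40. Soluble protein, the supernatant after 21,000xg for 90 min, was quantified by TMTpro 16plex LC-MS/MS with equalised channel sums.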
# [2] = compound: NC(=O)c1cnc(N[C@@H]2CCCC[C@@H]2N)nc1Nc1cccc(-n2nccn2)c1
# Procedure, shortened: as §1
# [3] = compound: NC1(c2ccc(-c3nc4ccn5c(=O)[nH]nc5c4cc3-c3ccccc3)cc2)CCC1
# Procedure, shortened: as §1
# [4] = compound: NCC(=O)Nc1ccc(-n2nc(C(F)(F)F)cc2-c2ccc3c(ccc4ccccc43)c2)cc1
# Procedure, shortened: as §1
# entinostat = compound: Nc1ccccc1NC(=O)c1ccc(CNC(=O)OCc2cccnc2)cc1 [entinostat]
# Procedure, shortened: as §1
# vorinostat = compound: O=C(CCCCCCC(=O)Nc1ccccc1)NO [vorinostat]
# Procedure, shortened: as §1
# citarinostat = compound: O=C(CCCCCCNC(=O)c1cnc(N(c2ccccc2)c2ccccc2Cl)nc1)NO [citarinostat]
# Procedure, shortened: as §1
# silmitasertib = compound: O=C(O)c1ccc2c(c1)nc(Nc1cccc(Cl)c1)c1ccncc12 [silmitasertib]
# Procedure, shortened: as §1
# [5] = compound: O=C1NC(=O)C(c2cnc3ccccn23)=C1c1cn2c3c(cc(F)cc13)CN(C(=O)N1CCCCC1)CC2
# Procedure, shortened: as §1
# [6] = compound: c1cc(OCCN2CCCCC2)cc(-c2n[nH]c3ccc(-c4nnc[nH]4)cc23)c1
# Procedure, shortened: as §1
# entospletinib = compound: c1cn2cc(-c3ccc4cn[nH]c4c3)nc(Nc3ccc(N4CCOCC4)cc3)c2n1 [entospletinib]
# Procedure, shortened: as §1
# Sequence of UniProt Q99523 (Q99523 whole entry, looked up): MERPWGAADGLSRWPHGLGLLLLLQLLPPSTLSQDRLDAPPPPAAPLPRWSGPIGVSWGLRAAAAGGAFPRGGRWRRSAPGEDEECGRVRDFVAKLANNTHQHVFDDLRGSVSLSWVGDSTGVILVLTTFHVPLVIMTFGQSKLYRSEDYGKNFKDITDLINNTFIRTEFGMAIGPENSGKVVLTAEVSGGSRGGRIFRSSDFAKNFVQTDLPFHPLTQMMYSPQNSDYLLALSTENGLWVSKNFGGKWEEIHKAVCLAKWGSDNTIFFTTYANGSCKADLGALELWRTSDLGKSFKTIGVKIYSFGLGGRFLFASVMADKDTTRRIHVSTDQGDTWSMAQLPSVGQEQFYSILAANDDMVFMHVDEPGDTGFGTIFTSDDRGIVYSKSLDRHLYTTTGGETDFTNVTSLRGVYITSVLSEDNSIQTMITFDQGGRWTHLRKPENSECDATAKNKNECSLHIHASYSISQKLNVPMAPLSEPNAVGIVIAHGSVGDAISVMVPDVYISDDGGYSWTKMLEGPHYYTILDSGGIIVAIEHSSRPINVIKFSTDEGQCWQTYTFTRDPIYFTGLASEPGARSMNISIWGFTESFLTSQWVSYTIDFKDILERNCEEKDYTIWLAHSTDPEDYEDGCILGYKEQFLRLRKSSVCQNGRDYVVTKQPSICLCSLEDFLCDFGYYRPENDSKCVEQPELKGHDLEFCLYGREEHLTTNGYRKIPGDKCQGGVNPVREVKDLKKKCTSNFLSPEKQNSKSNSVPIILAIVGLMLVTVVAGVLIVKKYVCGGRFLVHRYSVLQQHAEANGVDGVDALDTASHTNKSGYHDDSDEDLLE
# Sequence of UniProt Q8TCT7 (Q8TCT7 whole entry, looked up): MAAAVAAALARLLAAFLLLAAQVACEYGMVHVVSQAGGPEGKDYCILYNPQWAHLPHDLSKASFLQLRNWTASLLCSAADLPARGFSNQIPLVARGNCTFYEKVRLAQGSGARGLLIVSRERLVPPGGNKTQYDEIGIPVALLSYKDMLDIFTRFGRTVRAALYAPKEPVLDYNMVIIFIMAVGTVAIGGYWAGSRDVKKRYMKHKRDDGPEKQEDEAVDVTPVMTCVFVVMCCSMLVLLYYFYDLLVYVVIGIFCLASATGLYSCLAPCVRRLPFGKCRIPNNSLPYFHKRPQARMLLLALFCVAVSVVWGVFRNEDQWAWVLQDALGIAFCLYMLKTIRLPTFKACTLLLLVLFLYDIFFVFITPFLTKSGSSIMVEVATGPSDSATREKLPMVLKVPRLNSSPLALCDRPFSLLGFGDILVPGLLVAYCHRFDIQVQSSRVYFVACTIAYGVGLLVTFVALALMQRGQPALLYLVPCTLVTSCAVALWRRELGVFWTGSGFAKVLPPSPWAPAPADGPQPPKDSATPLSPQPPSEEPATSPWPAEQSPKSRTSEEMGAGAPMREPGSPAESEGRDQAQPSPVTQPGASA
# Sequence of UniProt Q658P3 (Q658P3 whole entry, looked up): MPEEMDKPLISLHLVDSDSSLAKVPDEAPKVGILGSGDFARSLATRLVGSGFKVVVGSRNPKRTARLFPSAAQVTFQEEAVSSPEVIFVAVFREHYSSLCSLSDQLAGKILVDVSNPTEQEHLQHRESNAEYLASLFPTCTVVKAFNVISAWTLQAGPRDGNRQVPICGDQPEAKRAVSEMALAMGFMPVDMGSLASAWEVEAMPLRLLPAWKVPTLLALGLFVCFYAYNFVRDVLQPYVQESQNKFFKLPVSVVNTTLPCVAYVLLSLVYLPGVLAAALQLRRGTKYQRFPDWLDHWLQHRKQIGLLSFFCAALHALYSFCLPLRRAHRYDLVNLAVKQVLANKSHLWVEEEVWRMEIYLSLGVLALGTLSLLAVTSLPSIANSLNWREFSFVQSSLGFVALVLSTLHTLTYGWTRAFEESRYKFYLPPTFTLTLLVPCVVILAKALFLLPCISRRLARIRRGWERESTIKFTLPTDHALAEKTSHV
# Sequence of UniProt O43615 (O43615 whole entry, looked up): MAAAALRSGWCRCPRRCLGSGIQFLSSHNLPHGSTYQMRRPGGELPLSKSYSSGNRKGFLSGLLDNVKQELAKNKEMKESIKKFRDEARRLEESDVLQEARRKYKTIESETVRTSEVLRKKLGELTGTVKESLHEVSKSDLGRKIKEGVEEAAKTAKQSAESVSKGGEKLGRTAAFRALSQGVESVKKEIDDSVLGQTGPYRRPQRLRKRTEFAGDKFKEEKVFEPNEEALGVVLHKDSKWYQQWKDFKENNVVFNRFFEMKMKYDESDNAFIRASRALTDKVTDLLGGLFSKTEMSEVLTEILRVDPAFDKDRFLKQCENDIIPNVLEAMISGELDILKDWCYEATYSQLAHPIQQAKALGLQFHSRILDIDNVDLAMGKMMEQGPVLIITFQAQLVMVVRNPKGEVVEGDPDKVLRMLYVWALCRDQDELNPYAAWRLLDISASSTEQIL
# Sequence of UniProt Q9Y5W9 (Q9Y5W9 whole entry, looked up): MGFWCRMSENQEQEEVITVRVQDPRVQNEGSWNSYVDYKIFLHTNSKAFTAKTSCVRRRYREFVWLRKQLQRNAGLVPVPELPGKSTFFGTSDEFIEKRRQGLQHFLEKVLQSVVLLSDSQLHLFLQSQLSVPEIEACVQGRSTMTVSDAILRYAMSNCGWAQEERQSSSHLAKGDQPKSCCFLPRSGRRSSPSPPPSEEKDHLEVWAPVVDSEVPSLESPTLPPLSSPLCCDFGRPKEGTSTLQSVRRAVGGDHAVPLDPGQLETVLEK
# Sequence of UniProt Q9NQZ5 (Q9NQZ5 whole entry, looked up): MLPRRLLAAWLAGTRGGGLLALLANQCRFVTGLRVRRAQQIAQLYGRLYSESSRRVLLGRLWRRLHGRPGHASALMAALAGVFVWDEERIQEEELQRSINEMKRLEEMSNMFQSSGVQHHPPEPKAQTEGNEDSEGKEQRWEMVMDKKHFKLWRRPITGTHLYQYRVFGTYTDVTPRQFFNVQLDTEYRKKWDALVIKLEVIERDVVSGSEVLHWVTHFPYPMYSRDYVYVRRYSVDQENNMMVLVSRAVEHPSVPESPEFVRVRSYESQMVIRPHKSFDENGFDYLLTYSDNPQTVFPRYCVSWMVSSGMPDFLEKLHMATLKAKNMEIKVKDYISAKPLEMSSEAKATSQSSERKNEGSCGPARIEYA
# Sequence of UniProt Q13586 (Q13586 whole entry, looked up): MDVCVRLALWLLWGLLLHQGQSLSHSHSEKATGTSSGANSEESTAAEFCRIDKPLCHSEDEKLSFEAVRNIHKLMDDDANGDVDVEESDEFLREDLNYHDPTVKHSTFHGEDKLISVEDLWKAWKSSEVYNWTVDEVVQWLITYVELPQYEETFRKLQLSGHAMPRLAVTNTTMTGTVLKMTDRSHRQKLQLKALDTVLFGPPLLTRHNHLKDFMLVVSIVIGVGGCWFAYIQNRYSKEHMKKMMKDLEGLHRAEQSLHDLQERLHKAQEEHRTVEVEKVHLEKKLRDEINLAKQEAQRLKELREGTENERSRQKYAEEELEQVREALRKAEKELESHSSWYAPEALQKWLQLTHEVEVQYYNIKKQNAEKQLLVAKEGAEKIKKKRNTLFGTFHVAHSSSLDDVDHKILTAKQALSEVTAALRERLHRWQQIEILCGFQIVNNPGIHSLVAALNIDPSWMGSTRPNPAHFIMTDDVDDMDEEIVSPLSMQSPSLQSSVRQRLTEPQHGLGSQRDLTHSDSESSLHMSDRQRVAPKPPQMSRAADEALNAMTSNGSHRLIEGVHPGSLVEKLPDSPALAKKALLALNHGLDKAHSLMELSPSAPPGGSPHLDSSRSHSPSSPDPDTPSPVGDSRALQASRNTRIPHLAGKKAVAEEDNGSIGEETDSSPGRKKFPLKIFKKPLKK
# Sequence of UniProt Q08170 (Q08170 whole entry, looked up): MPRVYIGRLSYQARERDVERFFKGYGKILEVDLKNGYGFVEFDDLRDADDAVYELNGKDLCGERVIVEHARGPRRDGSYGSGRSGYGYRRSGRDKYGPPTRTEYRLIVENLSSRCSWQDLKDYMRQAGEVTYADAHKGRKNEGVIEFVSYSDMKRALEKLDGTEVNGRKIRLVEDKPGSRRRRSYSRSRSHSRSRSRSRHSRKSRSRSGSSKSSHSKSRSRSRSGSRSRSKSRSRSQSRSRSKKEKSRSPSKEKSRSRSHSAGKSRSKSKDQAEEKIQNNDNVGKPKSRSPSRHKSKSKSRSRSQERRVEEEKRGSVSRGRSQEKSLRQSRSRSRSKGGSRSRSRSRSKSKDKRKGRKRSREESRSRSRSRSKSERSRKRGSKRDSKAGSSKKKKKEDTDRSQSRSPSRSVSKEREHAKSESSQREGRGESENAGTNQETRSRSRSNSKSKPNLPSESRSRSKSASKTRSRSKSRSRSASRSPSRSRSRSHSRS
# Sequence of UniProt O00193 (O00193 whole entry, looked up): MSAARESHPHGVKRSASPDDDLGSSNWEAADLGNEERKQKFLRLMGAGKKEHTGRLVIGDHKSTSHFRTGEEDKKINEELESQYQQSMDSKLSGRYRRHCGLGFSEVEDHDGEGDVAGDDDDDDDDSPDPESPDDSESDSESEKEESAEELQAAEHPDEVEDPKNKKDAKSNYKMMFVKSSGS
# Sequence of UniProt O75494 (O75494 whole entry, looked up): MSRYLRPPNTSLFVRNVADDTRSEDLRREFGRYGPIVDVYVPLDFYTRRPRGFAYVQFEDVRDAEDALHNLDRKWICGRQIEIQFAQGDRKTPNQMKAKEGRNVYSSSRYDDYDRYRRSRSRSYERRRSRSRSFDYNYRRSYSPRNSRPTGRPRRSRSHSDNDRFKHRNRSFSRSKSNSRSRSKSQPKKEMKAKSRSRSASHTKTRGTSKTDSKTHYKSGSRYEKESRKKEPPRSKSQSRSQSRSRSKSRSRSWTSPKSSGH
# Sequence of UniProt O75663 (O75663 whole entry, looked up): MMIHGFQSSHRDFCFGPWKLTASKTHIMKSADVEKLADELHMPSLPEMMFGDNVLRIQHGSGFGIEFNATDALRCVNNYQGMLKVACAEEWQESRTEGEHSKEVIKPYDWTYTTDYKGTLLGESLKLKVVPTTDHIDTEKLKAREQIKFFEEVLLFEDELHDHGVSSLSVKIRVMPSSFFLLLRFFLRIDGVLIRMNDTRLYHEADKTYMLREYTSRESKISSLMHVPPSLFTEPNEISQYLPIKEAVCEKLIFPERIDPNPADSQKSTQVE
Target,log2 fold change [1],log2 fold change [2],log2 fold change [3],log2 fold change [4],log2 fold change (entinostat),log2 fold change (vorinostat),log2 fold change (citarinostat),log2 fold change (silmitasertib),log2 fold change [5],log2 fold change [6],log2 fold change (entospletinib)
SMAP (UniProt O00193),0.007,-0.021,0.12,0.013,0.016,-0.047,-0.029,-0.033,0.006,0.02,0.07
SPECC1 (UniProt Q5M775),-0.126,-0.053,-0.124,-0.132,-0.007,0,-0.213,0.08,-0.06,-0.091,0.085
SPPL2B (UniProt Q8TCT7),0.06,0.009,-0.031,-0.016,-0.052,-0.013,0.05,-0.037,0.029,-0.025,-0.056
TIPRL (UniProt O75663),-0.057,-0.114,-0.209 (active),-0.068,0.033,0.095,0.069,-0.032,-0.06,-0.012,0.018
TIMM44 (UniProt O43615),-0.085,-0.141,-0.372 (active),-0.023,0.084,0.04,0.066,-0.041,-0.027,-0.048,-0.036
SRSF10 (UniProt O75494),0.059,-0.096,0.444,0.063,-0.047,0.048,-0.153,0.103,0.304,-0.152,0.235
TFRC (UniProt P02786),-0.021,-0.031,-0.823 (active),-0.001,-0.008,-0.02,0.062,0.006,-0.023,-0.071,0.022
TJP2 isoform 7 (UniProt Q9UDY2),-0.129,-0.007,-0.171,-0.051,0.014,0.161,0.039,-0.061,0.025,-0.167,0.037
SORT1 (UniProt Q99523),-0.005,-0.032,-0.687 (active),0.038,-0.017,-0.002,0.073,0.006,0.004,-0.139,0.05
STAT6 (UniProt P42226),-0.07,-0.065,-0.041,-0.268,0.044,0.108,0.061,0.041,-0.047,0.03,-0.052
SMCHD1 (UniProt A6NHR9),-0.085,-0.352,0.159,-0.423,0.08,0.19,0.085,0.095,0.206,-0.176,0.049
SLC6A6 (UniProt P31641),-0.099,0.03,0.024,-0.19,-0.031,-0.059,0.065,0.039,0.086,0.269 (active),-0.067
TBC1D20 isoform 3 (UniProt Q96BZ9),-0.062,0.052,0.027,-0.08,0.026,0.033,0.293,0.03,-0.007,0.03,-0.065
STIM1 (UniProt Q13586),-0.032,-0.074,-0.075,-0.117,0.011,0.022,-0.013,0.007,-0.054,-0.04,0.003
SMARCAD1 isoform 2 (UniProt Q9H4L7),-0.109,-0.043,-0.187,-0.072,0.057,0.045,0.037,0.03,-0.187,0.088,-0.008
SLC44A2 isoform 2 (UniProt Q8IWA5),-0.086,0.168,0.128,0.05,-0.06,-0.006,0.091,-0.071,-0.075,-0.289,-0.085
SRSF4 (UniProt Q08170),-0.059,0.036,0.196,0.03,-0.002,-0.02,-0.028,-0.005,0.206,-0.228,0.134
TFR2 (UniProt Q9UP52),-0.039,-0.004,-0.601 (active),0.007,0.007,0.002,0.033,-0.001,-0.035,-0.067,0.052
STARD7 (UniProt Q9NQZ5),-0.048,-0.113,-0.088,0.012,0.008,0.114,0.073,-0.011,0.341 (active),-0.089,-0.052
STEAP3 isoform 2 (UniProt Q658P3),-0.13,0.076,-0.042,-0.006,0.008,0.086,0.013,0,-0.028,-0.082,-0.038
SNX11 (UniProt Q9Y5W9),-0.052,-0.277,-0.378 (active),-0.052,0.097,0,0.233,0.025,-0.023,-0.072,0.135
TAF9 (UniProt Q16594),-0.352,-0.026,0.037,0,-0.567 (active),0.002,-0.043,-0.039,-0.022,0.055,-0.042
SPART (UniProt Q8N0X7),-0.032,-0.105,-0.053,0.006,0.043,-0.032,0.015,0.081,-0.024,0.04,-0.005
ST3GAL2 (UniProt Q16842),-0.066,0.101,-0.04,0.008,-0.028,-0.013,0.008,-0.003,-0.016,-0.05,0.167
STXBP2 isoform 3 (UniProt Q15833),-0.084,-0.066,-0.12,-0.051,0.035,0.105,0.046,0.112,0.141,0.036,0.099
TCOF1 isoform 4 (UniProt Q13428),0.131,-0.065,-0.014,-0.013,-0.015,-0.026,-0.002,0.002,0.045,-0.112,0.001
SNX5 (UniProt Q9Y5X3),-0.022,-0.275,-0.332 (active),-0.037,0.078,0.108,0.09,-0.061,-0.006,-0.11,-0.002
